Experimental data published in PubChem BioAssay (Tox21).
Inconclusive results are not listed. Calls of active or inactive are those of the source. Unless noted, the call rests on the fitted dose curve; in most records, active means well fitted curve in the direction sought with a large enough effect in the repeat runs; inconclusive means weak or mixed curves; inactive means no such curve, though single readings can be large; an effect the other way counts as inactive or inconclusive.

How the values were obtained:
[1] = A CellTox Green Cytotoxicity Assay to monitor cytotoxicity in HEK293 cells - 32 hour (AID 1224881); further: nearly all actives have a fitted effect of over 40% in size; further: potency means the concentration at half of the fitted maximal effect
How it was run: (§1)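 Cells (HEK293, 600/well) and dye reagent are dispensed together. After 5 h at 37 C, 23 nL compound is pinned in. Plates stay at 37 C for 40 h with fluorescence read at 0h, 8h, 16h, 24h, 32h and 40h.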

[2] = A CellTox Green Cytotoxicity Assay to monitor cytotoxicity in HepG2 cells - 0 hour (AID 1224882); further: nearly all actives have a fitted effect of over 35% in size
How it was run: (§2)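 Cells and non-lytic dye reagent are dispensed together (600 HepG2 cells/well) and incubated 5 h before DMSO compound transfer. Kinetic fluorescence is then recorded in the same wells during 40 h at 37 C.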

[3] = A CellTox Green Cytotoxicity Assay to monitor cytotoxicity in HepG2 cells - 32 hour (AID 1224883); further: nearly all actives have a fitted effect of over 50% in size; further: potency means the concentration at half of the fitted maximal effect
How it was run: as §2

[4] = A CellTox Green Cytotoxicity Assay to monitor cytotoxicity in HEK293 cells - 8 hour (AID 1224884); further: nearly all actives have a fitted effect of over 35% in size
How it was run: as §1

[5] = qHTS RealTime-Glo MT Cell Viability Assay in HepG2 cells - 16 hour (AID 1224885); further: nearly all actives have a fitted effect of over 50% in size
How it was run: (§3)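 qHTS, HepG2, 600 cells/well, RealTime-Glo (NanoLuc + prosubstrate) added with cells; 5 h preincubation; DMSO compound addition; 37 C; luminescence at 0/8/16/24/32/40 h.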

[6] = qHTS RealTime-Glo MT Cell Viability Assay in HEK293 cells - 24 hour (AID 1224886); further: top concentration of the series differs between compounds; nearly all actives have a fitted effect of over 50% in size
How it was run: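 Assay medium contained NanoLuc luciferase plus cell-permeant prosubstrate, added with HEK293 cells at 600 cells/well. After 5 h at 37 C/5% CO2 compounds were added; plates stayed at 37 C for 40 h with serial luminescence reads.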

[7] = A CellTox Green Cytotoxicity Assay to monitor cytotoxicity in HEK293 cells - 16 hour (AID 1224888); further: nearly all actives have a fitted effect of over 35% in size
How it was run: as §1

[8] = qHTS RealTime-Glo MT Cell Viability Assay in HepG2 cells - 0 hour (AID 1224889); further: nearly all actives have a fitted effect of over 50% in size
How it was run: as §3

[9] = A CellTox Green Cytotoxicity Assay to monitor cytotoxicity in HepG2 cells - 8 hour (AID 1224890); further: nearly all actives have a fitted effect of over 45% in size; further: potency means the concentration at half of the fitted maximal effect
How it was run: as §2

[10] = qHTS assay to identify small molecule antagonists of the androgen receptor (AR) signaling pathway using the MDA cell line in the presence of 0.5 nM R1881 - cell viability counter screen (AID 1259242); further: nearly all actives have a fitted effect of over 45% in size
How it was run: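 Steps: plate MDA-kb2 cells, rest 5 hr at 37C without CO2; pin in compounds in DMSO; add R1881 to 0.5 nM final; incubate 16 hr; add CellTiter-Fluor, 30 min; read fluorescence.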

[11] = biological target: Estrogen receptor (Homo sapiens) (UniProt P03372); assay: qHTS assay to identify small molecule antagonists of the estrogen receptor alpha (ER-alpha) signaling pathway using the BG1 cell line in the presence of 0.1 nM 17-beta-estradiol (AID 1259244); further: nearly all actives have a fitted effect of over 50% in size
How it was run: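 Antagonist mode: compounds in DMSO are pinned onto VM7Luc4E2 reporter cells, 0.1 nM final 17beta-estradiol is added, and after 22 h at 37C luciferase luminescence is measured with ONE-Glo.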

[12] = qHTS assay to identify small molecule phospholipidosis (PLD) inducers (AID 1259344; active means well fitted curve in the direction sought with a large enough effect; an effect the other way counts as inactive or inconclusive)
How it was run: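 Phospholipid accumulation was scored by imaging: fixed, Hoechst-counterstained HepG2 cells stained with LipidTOX Red after 24 h compound exposure at 37 C. Read-outs were pit count and pit intensity per well or per cell, with amiodarone and DMSO controls.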

[13] = qHTS assay to identify small molecule HDAC inhibitors (AID 1259364); further: potency means the concentration at half of the fitted maximal effect;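 further: wild-type HCT-116 cells with endogenous class I/II HDAC activity; nearly all actives have a fitted effect of over 45% in size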
How it was run: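 Cells (HCT-116, wild type) are seeded at 1,500 per well, incubated overnight, treated with compound in DMSO for 2 hr, then developed with HDAC-Glo I/II reagent for 30 min at room temperature.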

[14] = qHTS assay to identify small molecule HDAC inhibitors - cell viability counter screen (AID 1259365); further: nearly all actives have a fitted effect of over 50% in size; further: potency means the concentration at half of the fitted maximal effect
How it was run: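 Wild-type HCT-116 cells, 1,500/well, cultured overnight, then compound-treated 2 h at 37 C. Viability measured as ATP luminescence with CellTiter-Glo after 30 min at room temperature.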

[15] = qHTS assay to identify small molecule antagonists of the sonic hedgehog signaling (Shh) pathway - cell viability counter screen (AID 1259367); further: nearly all actives have a fitted effect of over 55% in size; further: potency means the concentration at half of the fitted maximal effect
How it was run: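 Viability was read by CellTiter-Fluor fluorescence in the same wells, reagent added 23 hr into compound treatment and incubated 1 hr at 37C. The 3T3 Gli1-Luc reporter cells (2,000/well) received conditioned medium after compound and ran 24 hr.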

[16] = qHTS assay to identify small molecule agonists of the sonic hedgehog signaling (Shh) pathway (AID 1259368; calls by dose curve;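 further: NIH/3T3-derived 3T3Gli1-Luc cells carrying a stable Gli1-driven firefly luciferase reporter; series mostly up to about 92 µM; nearly all actives have a fitted effect of over 15% in size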)
How it was run: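 Cells of a mouse NIH/3T3 clone stably expressing luciferase under the Gli1 transcriptional response element are exposed to test chemicals for 24 hr at 37 C. Pathway activation is detected as a rise in luminescence.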

[17] = qHTS RealTime-Glo MT Cell Viability Assay in HEK293 cells - 8 hour (AID 1224887)
How it was run: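 Real-time viability in HEK293: signal arises when living cells convert a prosubstrate for NanoLuc in the medium, so luminescence tracks viable cell number. Compound (23 nL, DMSO) added 5 h post-seeding; kinetic reads at 0–40 h, 37 C.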

[18] = qHTS assay to identify small molecule antagonists of the estrogen receptor alpha (ER-alpha) signaling pathway using the BG1 cell line in the presence of 0.1 nM 17-beta-estradiol - cell viability counter screen (AID 1259241); further: nearly all actives have a fitted effect of over 40% in size; further: potency means the concentration at half of the fitted maximal effect
How it was run: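 VM7Luc4E2 cells (endogenous full-length ER-alpha, 4xERE-luciferase), cultured 5 days in charcoal-stripped serum, exposed to compounds with 0.1 nM 17beta-estradiol (final) for 22 hr at 37C. Viability read in same wells as live-cell protease fluorescence after 30 min.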

[19] = qHTS assay to identify small molecule agonists of the sonic hedgehog signaling (Shh) pathway - cell viability counter screen (AID 1259366); further: nearly all actives have a fitted effect of over 50% in size; further: potency means the concentration at half of the fitted maximal effect
How it was run: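 NIH/3T3-derived Gli1-Luc reporter cells, 2,000 per well, received compound after 4 h and were treated about 23 h at 37C. Viability measured in the same wells by CellTiter-Fluor fluorescence after 1 h.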

[20] = biological target: Androgen receptor (Homo sapiens) (UniProt P10275); assay: qHTS assay to identify small molecule antagonists of the androgen receptor (AR) signaling pathway using the MDA cell line in the presence of 0.5 nM R1881 (AID 1259243); further: nearly all actives have a fitted effect of over 50% in size; further: potency means the concentration at half of the fitted maximal effect
How it was run: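 Stably transfected MDA-kb2 cells express luciferase from an MMTV promoter bearing both AR and GR response elements. Compounds plus 0.5 nM R1881 (final) were incubated 16 hr at 37C without CO2, then luminescence measured.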
On the % scale 0 is the no-effect control and ±100 the full control effect.

Sequence of Estrogen receptor (Homo sapiens) (P03372 whole entry, looked up): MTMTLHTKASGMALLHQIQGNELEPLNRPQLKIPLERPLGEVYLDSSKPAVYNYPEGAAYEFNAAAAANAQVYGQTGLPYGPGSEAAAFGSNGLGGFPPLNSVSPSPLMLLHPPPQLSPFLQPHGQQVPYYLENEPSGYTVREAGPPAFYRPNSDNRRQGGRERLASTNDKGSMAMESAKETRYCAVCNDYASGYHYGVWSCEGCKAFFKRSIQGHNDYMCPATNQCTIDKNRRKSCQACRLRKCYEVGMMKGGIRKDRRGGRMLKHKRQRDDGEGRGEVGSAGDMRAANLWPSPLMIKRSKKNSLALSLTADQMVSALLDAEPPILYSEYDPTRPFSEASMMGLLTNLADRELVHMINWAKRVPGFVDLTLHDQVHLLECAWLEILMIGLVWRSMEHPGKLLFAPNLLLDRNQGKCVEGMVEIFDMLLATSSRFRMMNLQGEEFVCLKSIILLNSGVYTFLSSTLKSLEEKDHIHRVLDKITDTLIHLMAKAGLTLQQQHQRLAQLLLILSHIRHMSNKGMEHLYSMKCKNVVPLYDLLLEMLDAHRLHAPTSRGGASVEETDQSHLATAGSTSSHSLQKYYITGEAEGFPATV
Sequence of Androgen receptor (Homo sapiens) (P10275 whole entry, looked up): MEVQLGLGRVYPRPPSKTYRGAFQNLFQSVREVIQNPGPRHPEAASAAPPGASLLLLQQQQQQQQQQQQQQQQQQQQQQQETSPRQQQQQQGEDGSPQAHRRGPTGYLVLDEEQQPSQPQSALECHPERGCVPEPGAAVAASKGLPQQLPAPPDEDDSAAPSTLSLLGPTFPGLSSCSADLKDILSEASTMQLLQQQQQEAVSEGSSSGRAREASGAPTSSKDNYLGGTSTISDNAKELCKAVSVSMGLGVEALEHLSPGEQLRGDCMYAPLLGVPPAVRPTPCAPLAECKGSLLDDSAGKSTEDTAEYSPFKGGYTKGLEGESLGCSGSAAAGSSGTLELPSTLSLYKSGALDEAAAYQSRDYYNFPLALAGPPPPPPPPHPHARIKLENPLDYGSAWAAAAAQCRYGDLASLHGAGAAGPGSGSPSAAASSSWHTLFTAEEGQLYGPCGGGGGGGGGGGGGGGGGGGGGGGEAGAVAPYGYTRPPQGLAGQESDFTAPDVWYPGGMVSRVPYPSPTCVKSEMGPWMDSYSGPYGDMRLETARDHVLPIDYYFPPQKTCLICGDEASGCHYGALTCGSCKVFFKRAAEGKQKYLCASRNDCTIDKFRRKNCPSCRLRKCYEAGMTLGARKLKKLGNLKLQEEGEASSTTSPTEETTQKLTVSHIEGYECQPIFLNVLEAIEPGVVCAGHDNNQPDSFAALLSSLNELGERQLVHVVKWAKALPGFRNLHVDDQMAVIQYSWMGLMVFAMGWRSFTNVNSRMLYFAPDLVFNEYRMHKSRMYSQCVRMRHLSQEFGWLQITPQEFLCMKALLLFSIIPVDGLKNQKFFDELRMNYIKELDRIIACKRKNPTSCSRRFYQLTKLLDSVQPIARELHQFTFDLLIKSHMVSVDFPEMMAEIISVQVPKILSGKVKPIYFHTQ

c1ccc(CNCCNCc2ccccc2)cc1
inactive: Potency [1] | Potency [2] | Potency [3] | Potency [4] | Potency [5] | Potency [6] | Potency [7] | Potency [8] | Potency [9] | Potency [10] | Potency [11] | Potency [12] | Potency [13] | Potency [14] | Potency [15] | outcome [16]

COc1ccc(C(=O)N2CCN(CC(=O)N3CCOCC3)CC2)cc1
inactive: Potency [1] | Potency [2] | Potency [3] | Potency [4] | Potency [5] | Potency [6] | Potency [17] | Potency [7] | Potency [9] | Potency [18] | Potency [10] | Potency [11] | Potency [12] | Potency [13] | Potency [14] | Potency [19] | Potency [15] | outcome [16]

Cc1cccc(Nc2ccccc2)c1
inactive: Potency [2] | Potency [4] | Potency [5] | Potency [6] | Potency [7] | Potency [8] | Potency [18] | Potency [10] | Potency [14] | Potency [15] | outcome [16]
active: Potency [1] 34.7 µM | Potency [3] 38.9 µM | Potency [9] 49 µM | Potency [20] 24.3 µM

CCN(CC)c1ccc(C(=C2C=CC(=[N+](CC)CC)C=C2)c2cc(S(=O)(=O)O)ccc2S(=O)(=O)[O-])cc1
inactive: Potency [1] | Potency [2] | Potency [3] | Potency [4] | Potency [5] | Potency [6] | Potency [17] | Potency [8] | Potency [9] | outcome [16]
active: Potency [20] 7.5 µM | Potency [13] 9.44 µM

COc1cc(Cl)c(OC)cc1N
inactive: Potency [1] | Potency [2] | Potency [3] | Potency [4] | Potency [5] | Potency [6] | Potency [8] | Potency [9] | Potency [18] | Potency [10] | Potency [13] | Potency [14] | Potency [15] | outcome [16]

C[Si](C)(CCCN)O[Si](C)(C)CCCN
inactive: Potency [1] | Potency [2] | Potency [3] | Potency [4] | Potency [5] | Potency [6] | Potency [17] | Potency [9] | Potency [18] | Potency [10] | Potency [11] | Potency [13] | Potency [14] | Potency [19] | Potency [15] | outcome [16]

COC(C)(C)CCO
inactive: Potency [1] | Potency [2] | Potency [3] | Potency [4] | Potency [5] | Potency [6] | Potency [17] | Potency [9] | Potency [18] | Potency [10] | Potency [14] | Potency [19] | Potency [15] | outcome [16]

CC(C)(CO)[N+](=O)[O-]
inactive: Potency [1] | Potency [2] | Potency [3] | Potency [4] | Potency [5] | Potency [6] | Potency [17] | Potency [8] | Potency [9] | Potency [18] | Potency [10] | Potency [13] | Potency [15] | outcome [16]

C/C=C/C=C/CO
inactive: Potency [1] | Potency [2] | Potency [3] | Potency [4] | Potency [5] | Potency [17] | Potency [7] | Potency [9] | Potency [10] | Potency [13] | Potency [14] | Potency [19] | Potency [15] | outcome [16]

Nc1ccc(N)c2c1C(=O)c1ccccc1C2=O
active: Potency [18] 12.2 µM | Potency [14] 30.6 µM | Potency [19] 21.7 µM | Potency [15] 10.9 µM
inactive: Potency [1] | Potency [2] | Potency [3] | Potency [4] | Potency [5] | Potency [7] | Potency [8] | Potency [9] | outcome [16]

CC1(c2ccccc2)OC(C(=O)O)=CC1=O (centres undefined)
inactive: Potency [1] | Potency [2] | Potency [3] | Potency [4] | Potency [5] | Potency [17] | Potency [7] | Potency [8] | Potency [9] | Potency [10] | Potency [12] | Potency [13] | Potency [14] | Potency [19] | Potency [15] | outcome [16]

Cc1cc(N)c2cc(NC(=O)Nc3ccc4nc(C)cc(N)c4c3)ccc2n1
inactive: Potency [1] | Potency [2] | Potency [3] | Potency [4] | Potency [5] | Potency [17] | Potency [7] | Potency [9] | Potency [18] | Potency [10] | Potency [20] | Potency [14] | outcome [16]

CN(C)CCN(Cc1ccc(Cl)cc1)c1ccccn1
inactive: Potency [1] | Potency [2] | Potency [3] | Potency [4] | Potency [5] | Potency [17] | Potency [7] | Potency [8] | Potency [9] | Potency [18] | Potency [10] | PLD induction [12] -3.78% [at 0.137 µM] | Potency [13] | Potency [14] | Potency [15] | outcome [16]

Cn1c(=O)cc(Oc2ccc(F)cc2F)c2cnc(NCC(C)(C)O)nc21
inactive: Potency [1] | Potency [2] | Potency [3] | Potency [4] | Potency [5] | Potency [17] | Potency [7] | Potency [9] | Potency [10] | Potency [13] | Potency [14] | Potency [19] | outcome [16]

CC(C)Cc1ccc(C(C)C(=O)OCc2ccccn2)cc1 (centres undefined)
inactive: Potency [1] | Potency [2] | Potency [3] | Potency [4] | Potency [5] | Potency [8] | Potency [9] | Potency [18] | Potency [10] | Potency [11] | Potency [13] | Potency [14] | Potency [19] | Potency [15] | outcome [16]
